Test results published in PubChem BioAssay (NCATS).
Inconclusive results are not listed. The source made the active and inactive calls. Unless noted, calls come from the whole dose curve; as a rule, active = well fitted curve in the direction sought with a large enough effect; inconclusive = small, poorly fitted or top-dose-only effect, or another doubt; inactive = no such curve, though single readings can be large; an effect the other way counts as inactive or inconclusive. Where a SMILES comes first, the peptide text is derived from it. Bridges are numbered along the chain shown (N, C = ends). [ ]: non-standard residue; d: D form. hArg = N=C(N)NCCCC[C@H](N)C(=O)O; Mpa = O=C(O)CCS

Legend:
[1] = qHTS assay for measurement of the activity of small molecule inhibitors on Zika virus induced Caspase-3 activity in human iPSC derived neural progenitor cells (hNPCs) (AID 1224857); note: % of control where 0% means no effect; nearly all actives have a fitted effect of over 65% in size
How it was run: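 Human iPSC-derived neural progenitor cells pretreated 1 hr with compounds, then infected with Zika virus (2 FFU/cell) for 6 hours at 37 C. Caspase-3/7 measured by Caspase-Glo luminescence; % inhibition calculated from induction scaled to uninfected (0%) and infected (100%) wells.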

[2] = qHTS assay to identify small molecule inhibitors of chordoma cells - UCH-1 (AID 1259355); note: % is set by controls: 0 for no effect and ±100 for the full control effect; nearly all actives have a fitted effect of over 55% in size
How it was run: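 Cells (800/well) were seeded and left overnight at 37 C, 5% CO2, then treated with drugs at 15 concentrations plus a combination mix of auranofin, camptothecin, doxorubicin, rubitecan and topotecan. Viability after 48hr was read by CellTiter-Glo luminescence.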

[3] = qHTS assay to identify small molecule inhibitors of chordoma cells - UCH-2 (AID 1259356); note: % is set by controls: 0 for no effect and ±100 for the full control effect
[4] = P-glycoprotein substrates identified in KB-8-5-11 adenocarcinoma cell line, qHTS therapeutic library screen (AID 1346987); conditions: outcome: dose series up to 44.5 µM; note: % is set by controls: 0 for no effect and ±100 for the full control effect; nearly all actives have a fitted effect of over 65% in size
How it was run: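 P-gp-mediated resistance screen: KB-8-5-11 cells treated 72 h with compounds in dose-response. CellTiter-Glo viability.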

[5] = NS1 protein of Zika virus - qHTS assay to identify small molecule inhibitors in human HEK 293 cells (AID 1347053);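 note: plate controls were infected untreated cells for no effect and uninfected cells for full effect; nearly all actives have a fitted effect of over 55% in size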
How it was run: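 HEK 293 cells pretreated with compound for 1 h, then infected with ZIKV MR766 (MOI 0.5) for 24 h at 37 C. NS1 detected by TR-FRET with two anti-NS1 antibodies; normalized to uninfected (0%) and infected (100%) wells.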

[6] = qHTS of pediatric cancer cell lines to identify multiple opportunities for drug repurposing: Primary screen for TC32 cells (AID 1347089); note: % is set by controls: 0 for no effect and ±100 for the full control effect; nearly all actives have a fitted effect of over 60% in size
How it was run: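 A viability screen of TC32 cells was run over 48 h, with primary MIPE doses spanning 0.78 nM–46 µM and NPC doses 0.59 nM–46 µM. ATP luminescence (CellTiter-Glo) served as the read-out.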

[7] = qHTS of pediatric cancer cell lines to identify multiple opportunities for drug repurposing: Primary screen for DAOY cells (AID 1347090);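 note: plate controls were DMSO for no effect and bortezomib for full effect; nearly all actives have a fitted effect of over 55% in size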
How it was run: (§1)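 Viability measured as metabolically active cells via CellTiter-Glo luminescence following 48 hours of compound exposure, 11-point dilutions in confirmatory testing. 500-1,000 cells/well plated 5 hours before dosing; controls were DMSO and 2.3 µM bortezomib.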

[8] = qHTS of pediatric cancer cell lines to identify multiple opportunities for drug repurposing: Primary screen for SJ-GBM2 cells (AID 1347091);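 note: plate controls were DMSO neutral control for no effect and bortezomib for full effect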
How it was run: as §1

[9] = qHTS Assay for Identifying Gametocytocidal Compounds (AID 743244);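 note: % is set by controls: 0 for no effect and ±100 for the full control effect; actives lower the fluorescent signal which means gametocytes are killed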; conditions: P. falciparum 3D7 stage III-V gametocytes, alamarBlue, 72 h; max response: stronger effect = lower value
How it was run: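 Stage III-V P. falciparum 3D7 gametocytes, 20,000 per well, were exposed to compounds for 72 h at 37C, 5% CO2. AlamarBlue was then added for 24 h and viability was read as fluorescence at Ex 525/Em 598 nm.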

[10] = qHTS assay for measurement of the activity of small molecule inhibitors on Zika virus induced Caspase-3 activity in human astrocytoma cells (AID 1224859);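 note: plate controls were ZIKV-infected untreated cells for no effect and uninfected cells for full effect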
How it was run: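 SNB-19 astrocytoma cells, 250/well, pretreated 1 h with compounds, then Zika virus at 2 FFU/cell for 6 h at 37 C; Caspase-Glo 3/7 luminescence after 30 min; percent inhibition normalised to uninfected and infected controls.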

[11] = qHTS profiling for inhibitors of Plasmodium falciparum (3D7) proliferation (AID 743322; call rule not given here;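 note: infected erythrocytes exposed to compound for 72 h before lysis; 100% = DMSO vehicle wells and 0% = 0.29 µM artemisinin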); conditions: P. falciparum 3D7 proliferation; at 28.7 µM (top of the series)
How it was run: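 Erythrocytes infected with P. falciparum (0.3% parasitemia, 2.5% hematocrit) incubated with compounds 72 h at 37 C, 5% CO2. Lysis with saponin/Triton buffer containing SYBR Green I, overnight at room temperature in the dark; DNA fluorescence (485/535 nm) normalised to 0.29 uM artemisinin and DMSO.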

[12] = qHTS profiling for inhibitors of Plasmodium falciparum (DD2) proliferation (AID 743323; call rule not given here); conditions: lower = more inhibition; at 28.7 µM (top of the series)
How it was run: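 P. falciparum Dd2-infected erythrocytes (0.3% parasitemia, 2.5% hematocrit) exposed 72 h at 37 C, 5% CO2. Lysis with SYBR Green, overnight at room temperature, fluorescence 485/535 nm; normalized to 0.29 uM artemisinin and DMSO.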

[13] = qHTS profiling for inhibitors of Plasmodium falciparum (HB3) proliferation (AID 743324); conditions: Plasmodium falciparum HB3 blood-stage proliferation; at 28.7 µM (top of the series);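 note: 100% = DMSO vehicle wells and 0% = artemisinin-treated control wells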
How it was run: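 P. falciparum HB3 grown in erythrocytes (0.3% parasitemia, 2.5% hematocrit final) with compound for 72 h at 37 C, 5% CO2. Parasite DNA detected by SYBR Green after saponin/triton lysis overnight; normalized to 0.29 uM artemisinin and DMSO.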

| Structure (SMILES) | outcome [1] | outcome [2] | outcome [3] | outcome [4] | outcome [5] | outcome [6] | outcome [7] | outcome [8] | max response [9] | outcome [10] | remaining parasite growth % (stronger effect = lower value) [11] | activity, percent of control [12] | remaining proliferation (% of control), lower = more inhibition [13] |
| --- | --- | --- | --- | --- | --- | --- | --- | --- | --- | --- | --- | --- | --- |
| C=CCN1C[C@H](C(=O)N(CCCN(C)C)C(=O)NCC)C[C@@H]2c3cccc4[nH]cc(c34)C[C@H]21 | inactive | inactive | inactive | inactive | inactive | inactive | inactive | inactive | – | – | – | – | – |
| CCCCCCCCCCCCCCCCN | inactive | – | inactive | inactive | inactive | inactive | inactive | inactive | 6.4% (inactive) | inactive | – | – | – |
| CCCCCCCCCCCCCCCCC(C(=O)O)C(O)(CC(=O)O)C(=O)O (stereo not drawn) | inactive | – | inactive | inactive | inactive | inactive | inactive | – | 6.09% (inactive) | inactive | – | – | – |
| NC(=O)[C@@H]1CSSCCC(=O)N[C@@H](CCCCN=C(N)N)C(=O)NCC(=O)N[C@@H](CC(=O)O)C(=O)N[C@@H](Cc2c[nH]c3ccccc23)C(=O)N2CCC[C@H]2C(=O)N1 ([Mpa][hArg]GDWPC-NH2; disulfide 1-7) | inactive | – | inactive | inactive | inactive | inactive | inactive | – | 6.22% (inactive) | inactive | – | – | – |
| NS(=O)(=O)c1cc2c(cc1C(F)(F)F)NCNS2(=O)=O | inactive | – | inactive | inactive | inactive | inactive | inactive | inactive | -4.2% (inactive) | inactive | – | – | – |
| COCC(=O)Nc1c(I)c(C(=O)NCC(O)CO)c(I)c(C(=O)N(C)CC(O)CO)c1I (stereo not drawn) | inactive | – | inactive | inactive | inactive | inactive | inactive | inactive | 10.5% (inactive) | inactive | – | – | – |
| O=c1[nH]c(=O)n([C@H]2C[C@H](O)[C@@H](CO)O2)cc1I | inactive | – | inactive | inactive | inactive | inactive | inactive | inactive | 3.28% (inactive) | inactive | – | – | – |
| CC[C@]12CCCN3CCc4c(n(c5ccccc45)[C@@](O)(C(=O)OC)C1)[C@@H]32 | inactive | – | inactive | – | inactive | inactive | inactive | inactive | 13.2% (inactive) | inactive | – | – | – |
| COc1ccc(C(=O)N2CCN(CC(=O)N3CCOCC3)CC2)cc1 | inactive | – | inactive | inactive | – | inactive | inactive | – | -4.8% (inactive) | inactive | – | – | – |
| COc1ccc2cc(CCC(C)=O)ccc2c1 | inactive | – | inactive | inactive | – | inactive | – | inactive | -1.38% (inactive) | inactive | – | – | – |
| NC(=O)N[C@@H](CCC(=O)O)C(=O)O | inactive | – | inactive | inactive | inactive | inactive | inactive | – | -4.71% (inactive) | inactive | – | – | – |
| Cc1c(C)c2c(c(C)c1OC(=O)c1cccnc1)CC[C@@](C)(CCC[C@H](C)CCC[C@H](C)CCCC(C)C)O2 | inactive | – | inactive | inactive | inactive | inactive | inactive | – | 6.89% (inactive) | inactive | – | – | – |
| CCOc1ccccc1O[C@H](c1ccccc1)[C@H]1CNCCO1 | inactive | – | inactive | – | inactive | inactive | inactive | inactive | – | inactive | 89.6% | 63.9% | 47.7% |
| CC(=O)OCC(=O)[C@@]1(O)CC[C@H]2[C@@H]3CCC4=CC(=O)C=C[C@]4(C)[C@@]3(F)[C@@H](O)C[C@@]21C | inactive | – | – | inactive | inactive | inactive | inactive | inactive | 18.9% (inactive) | inactive | – | – | – |
| COC(=O)N/N=C/c1c[n+]([O-])c2ccccc2[n+]1[O-] | inactive | – | – | inactive | inactive | inactive | inactive | inactive | 5.03% (inactive) | inactive | – | – | – |
| C[N+](C)(C)CC[N+]1(C)Cc2c(Cl)c(Cl)c(Cl)c(Cl)c2C1 | inactive | – | inactive | inactive | inactive | inactive | inactive | inactive | -6.87% (inactive) | inactive | – | – | – |
| Cc1cc(-n2nc3ccc(Cl)cc3n2)c(O)c(C(C)(C)C)c1 | inactive | – | inactive | inactive | – | inactive | inactive | – | -8.61% (inactive) | inactive | – | – | – |
| CCOc1cc(NC(C)=O)ccc1C(=O)OC | inactive | – | – | inactive | inactive | inactive | inactive | inactive | 7.76% (inactive) | inactive | – | – | – |
